Results taken from PubChem BioAssay (Tox21).
Records with an inconclusive call do not appear. The source made the active and inactive calls. Unless noted, the call rests on the fitted dose curve.

What was measured:
[1] = molecular target: Peroxisome proliferator-activated receptor delta (Homo sapiens) (UniProt Q03181); assay: qHTS assay to identify small molecule agonists of the peroxisome proliferator-activated receptor delta (PPARd) signaling pathway (AID 743212)
Summary of the method: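 A PPARd-bla HEK293H line with beta-lactamase under an Upstream Activator Sequence is treated with compounds at 37 C. Substrate loading for 2 h at room temperature precedes the fluorescence measurement.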

[2] = qHTS assay to identify small molecule antagonists of the peroxisome proliferator-activated receptor delta (PPARd) signaling pathway - cell viability counter screen (AID 743213; active means well fitted curve in the direction sought with a large enough effect in the repeat runs; an effect the other way counts as inactive or inconclusive; further: nearly all actives have a fitted effect of over 50% in size)
Summary of the method: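 Viability counter-screen, qHTS format: PPARd-bla HEK293H, L165041 300 nM final, 17 h compound exposure at 37 C, CellTiter-Glo luminescence after 30 min RT.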

[3] = molecular target: Peroxisome proliferator-activated receptor delta (Homo sapiens) (UniProt Q03181); assay: qHTS assay to identify small molecule antagonists of the peroxisome proliferator-activated receptor delta (PPARd) signaling pathway (AID 743215; active means well fitted inhibition curve with a large enough effect in the signal ratio in the repeat runs, not every such curve was filed as active; the % refers to the signal ratio;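 further: cells stimulated with agonist L165041 at 300 nM final during compound exposure; series mostly up to about 62 µM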)
Summary of the method: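 Inhibition of L165041-driven (300 nM final) PPARd signaling is scored in HEK293H UAS-bla cells. Exposure lasts 17 h at 37 C; beta-lactamase activity is then read by FRET substrate fluorescence after 2 h at room temperature.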

[4] = qHTS assay to identify small molecule antagonists of the farnesoid-X-receptor (FXR) signaling pathway - cell viability counter screen (AID 743221; active means well fitted cell-killing curve with a large enough effect in the repeat runs, not every such curve was filed as active; further: nearly all actives have a fitted effect of over 50% in size)
Summary of the method: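 Cytotoxicity counter screen run in the FXR-bla reporter wells: HEK 293T cells exposed to compound with 50 uM (final) chenodeoxycholic acid for 16 h, 37 C, then viability measured by CellTiter-Glo luminescence after 30 min, room temperature.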

[5] = qHTS assay to identify small molecule agonists of the NFkB signaling pathway (AID 1159509; active means well fitted curve in the direction sought with a large enough effect in the signal ratio in the repeat runs, not every such curve was filed as active; the % refers to the signal ratio; further: series mostly up to about 61 µM)
Summary of the method: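 NFkB-bla ME-180 cells carry a beta-lactamase reporter under an NF-kB response element. They were plated overnight, then exposed to compounds for 5 h at 37 C. Read-out is LiveBLAzer FRET after 1.5 hr at room temperature (405 nm excitation; 460/530 nm emission).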

[6] = qHTS assay to identify small molecule agonists of the NFkB signaling pathway - cell viability counter screen (AID 1159515); further: series mostly up to about 61 µM; nearly all actives have a fitted effect of over 55% in size
Summary of the method: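 Multiplexed viability readout: after the 5 hr compound exposure and 1.5 hr FRET substrate step, CellTiter-Glo reagent went into the same NFkB-bla ME-180 wells; ATP luminescence was measured after 30 min at room temperature.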

[7] = qHTS assay to identify small molecule agonists of the endoplasmic reticulum stress response signaling pathway (AID 1159516; active means well fitted activation curve with a large enough effect in the signal ratio in the repeat runs, not every such curve was filed as active; the % refers to the signal ratio)
Summary of the method: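 Tox21 10K library screened in quantitative HTS format on ESRE-bla HeLa cells, a beta-lactamase reporter under ER stress response element control; 5 hr treatment, FRET read.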

[8] = qHTS assay to identify small molecule agonists of the endoplasmic reticulum stress response signaling pathway - cell viability counter screen (AID 1159517); further: series mostly up to about 61 µM; nearly all actives have a fitted effect of over 50% in size
Summary of the method: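 CellTiter-Glo was added to wells already read for beta-lactamase FRET, and luminescence was recorded 30 min later. Cells: ESRE-bla HeLa, 1,500 per well, compound exposure 5 hr at 37 C.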

[9] = qHTS assay to identify small molecule antagonists of the retinoid-related orphan receptor gamma (ROR-gamma) signaling pathway - cell viability counter screen (AID 1159520; active means well fitted curve in the direction sought with a large enough effect in the repeat runs; an effect the other way counts as inactive or inconclusive; further: nearly all actives have a fitted effect of over 50% in size)
Summary of the method: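 Tet-on ROR gamma CHO cells (1,000/well) were plated 4 hr, given compounds in DMSO for 2 hr at 37 C, then induced with 1 uM final doxycycline for 16 hr. Viability was read as ATP by CellTiter-Glo luminescence after 30 min.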

[10] = qHTS assay to identify small molecule agonists of the AP-1 signaling pathway - cell viability counter screen (AID 1159525); further: nearly all actives have a fitted effect of over 55% in size
Summary of the method: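 ME-180 AP-1-bla, 2500 cells/well, Opti-MEM + 0.5% dialyzed FBS; overnight 37 °C; cpd 15-pt titration, 5 h 37 °C; CellTiter-Glo 30 min RT; luminescence read; normalised to TOAB and DMSO controls.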

[11] = qHTS assay to identify small molecule agonists of the AP-1 signaling pathway (AID 1159526)
[12] = molecular target: Bile acid receptor (Homo sapiens) (UniProt Q96RI1); assay: qHTS assay to identify small molecule antagonists of the farnesoid-X-receptor (FXR) signaling pathway (AID 743217; active means well fitted inhibition curve with a large enough effect in the signal ratio in the repeat runs, not every such curve was filed as active; the % refers to the signal ratio)
Summary of the method: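 Antagonist mode against 50 uM (final) chenodeoxycholic acid stimulation in FXR-bla HEK 293T cells, 16 h at 37 °C. Inhibition detected as reduced beta-lactamase activity via LiveBLAzer B/G FRET fluorescence after 2 h at room temperature.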

[13] = qHTS assay to identify small molecule agonists of the farnesoid-X-receptor (FXR) signaling pathway - cell viability counter screen (AID 743218; active means well fitted curve in the direction sought with a large enough effect in the repeat runs; an effect the other way counts as inactive or inconclusive; further: nearly all actives have a fitted effect of over 45% in size)
Summary of the method: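 Cytotoxicity counter-screen run in parallel, same wells: FXR-UAS-bla HEK 293T cells dosed 16 h at 37 C, viability read by CellTiter-Glo luminescence after 30 min at room temperature.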

[14] = molecular target: Bile acid receptor (Homo sapiens) (UniProt Q96RI1); assay: qHTS assay to identify small molecule agonists of the farnesoid-X-receptor (FXR) signaling pathway (AID 743220; active means well fitted activation curve with a large enough effect in the signal ratio in the repeat runs, not every such curve was filed as active; the % refers to the signal ratio)
Summary of the method: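 Beta-lactamase reporter under UAS control in GeneBLAzer FXR HEK 293T cells (5000/well) measured with LiveBLAzer FRET substrate after 2 h at room temperature. Compound exposure lasted 16 h at 37C.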

[15] = molecular target: Vitamin D3 receptor (Homo sapiens) (UniProt P11473); assay: qHTS assay to identify small molecule agonists of the vitamin D receptor (VDR) signaling pathway (AID 743222)
Summary of the method: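 Quantitative HTS agonist-mode screen: compounds in DMSO were pin-transferred onto VDR-bla cells and incubated 16 h at 37C, 5% CO2. Reporter activity was detected with LiveBLAzer B/G FRET substrate after 2 h at room temperature.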

[16] = qHTS assay to identify small molecule agonists of the vitamin D receptor (VDR) signaling pathway - cell viability counter screen (AID 743224; active means well fitted curve in the direction sought with a large enough effect in the repeat runs; an effect the other way counts as inactive or inconclusive)
Summary of the method: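 Viability is measured in the same wells as the VDR-bla reporter assay: after 16 h compound treatment and 2 h substrate loading, CellTiter-Glo is added and luminescence read 30 min later.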

[17] = molecular target: Vitamin D3 receptor (Homo sapiens) (UniProt P11473); assay: qHTS assay to identify small molecule antagonists of the vitamin D receptor (VDR) signaling pathway (AID 743223; active means well fitted inhibition curve with a large enough effect in the signal ratio in the repeat runs, not every such curve was filed as active; the % refers to the signal ratio)
Summary of the method: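 Antagonist mode: compound added to VDR-bla cells alongside agonist 1alpha,25-dihydroxyvitamin D3 (3 nM final), incubation 16 h at 37C. Read-out is LiveBLAzer FRET fluorescence, 2 h at room temperature.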

[18] = qHTS assay to identify small molecule antagonists of the vitamin D receptor (VDR) signaling pathway - cell viability counter screen (AID 743225; active means well fitted curve in the direction sought with a large enough effect in the repeat runs; an effect the other way counts as inactive or inconclusive; further: nearly all actives have a fitted effect of over 50% in size)
Summary of the method: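 Cytotoxicity counter screen read by CellTiter-Glo luminescence (30 min, room temperature) in the same wells as the VDR-bla antagonist readout. HEK 293T VDR-UAS-bla cells had 16 h at 37C with compound and 3 nM (final) 1-alpha,25-dihydroxyvitamin D3, then 2 h with FRET substrate.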

Measured: Potency

Chain of Peroxisome proliferator-activated receptor delta (Homo sapiens) (Q03181 whole entry, looked up): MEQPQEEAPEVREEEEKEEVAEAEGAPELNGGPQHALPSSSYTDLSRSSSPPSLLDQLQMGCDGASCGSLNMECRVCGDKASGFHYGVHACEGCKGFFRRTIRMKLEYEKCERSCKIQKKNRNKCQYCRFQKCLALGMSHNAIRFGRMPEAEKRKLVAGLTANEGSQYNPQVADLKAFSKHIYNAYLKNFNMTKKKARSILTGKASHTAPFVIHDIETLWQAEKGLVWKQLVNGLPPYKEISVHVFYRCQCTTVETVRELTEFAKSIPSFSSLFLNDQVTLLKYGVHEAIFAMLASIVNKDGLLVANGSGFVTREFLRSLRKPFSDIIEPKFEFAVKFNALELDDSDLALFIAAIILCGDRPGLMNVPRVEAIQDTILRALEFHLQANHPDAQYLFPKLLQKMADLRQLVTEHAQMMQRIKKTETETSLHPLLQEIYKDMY
Chain of Bile acid receptor (Homo sapiens) (Q96RI1 whole entry, looked up): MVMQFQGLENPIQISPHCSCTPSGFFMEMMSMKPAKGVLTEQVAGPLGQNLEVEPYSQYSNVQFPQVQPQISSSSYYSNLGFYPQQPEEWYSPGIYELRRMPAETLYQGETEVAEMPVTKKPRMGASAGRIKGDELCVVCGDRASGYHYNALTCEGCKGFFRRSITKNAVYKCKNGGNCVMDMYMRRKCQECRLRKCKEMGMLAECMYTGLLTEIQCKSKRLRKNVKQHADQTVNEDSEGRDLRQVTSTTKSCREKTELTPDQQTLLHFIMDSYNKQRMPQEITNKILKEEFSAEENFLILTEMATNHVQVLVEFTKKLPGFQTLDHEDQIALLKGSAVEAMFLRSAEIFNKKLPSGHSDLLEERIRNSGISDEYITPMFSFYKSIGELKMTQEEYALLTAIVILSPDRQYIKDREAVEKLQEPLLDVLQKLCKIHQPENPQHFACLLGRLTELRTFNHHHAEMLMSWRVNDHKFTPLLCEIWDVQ
Chain of Vitamin D3 receptor (Homo sapiens) (P11473 whole entry, looked up): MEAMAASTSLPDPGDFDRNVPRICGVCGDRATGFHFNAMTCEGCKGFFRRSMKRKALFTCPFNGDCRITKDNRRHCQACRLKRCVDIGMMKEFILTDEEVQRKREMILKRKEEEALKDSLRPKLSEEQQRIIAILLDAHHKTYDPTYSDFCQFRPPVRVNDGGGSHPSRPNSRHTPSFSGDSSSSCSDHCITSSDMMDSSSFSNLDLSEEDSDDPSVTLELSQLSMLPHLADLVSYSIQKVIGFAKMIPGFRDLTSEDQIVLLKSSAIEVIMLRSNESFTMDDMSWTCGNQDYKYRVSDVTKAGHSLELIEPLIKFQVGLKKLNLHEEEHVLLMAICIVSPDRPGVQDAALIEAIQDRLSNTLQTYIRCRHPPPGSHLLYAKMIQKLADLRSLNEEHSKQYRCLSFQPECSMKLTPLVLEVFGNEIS

C[C@@H]1C[C@H]2[C@@H]3CCC4=CC(=O)C=C[C@]4(C)[C@@]3(F)[C@@H](O)C[C@]2(C)[C@@]1(O)C(=O)CO
not listed: [12] | [13] | [14] | [15] | [16] | [17] | [18]
inactive: all other assays above

CCOC(=O)CC(=O)C(=O)OCC
not listed: [1] | [3] | [17] | [18]
inactive: all other assays above

CCOC(=O)c1ccccc1OC
not listed: [12] | [14]
inactive: all other assays above

C/C=C/C=C/CCCCCCCO
not listed: [2] | [3] | [15] | [17]
inactive: all other assays above

ON(Cc1ccccc1)Cc1ccccc1
not listed: [1] | [12] | [14] | [16] | [17]
inactive: all other assays above

CC(=O)N(c1onc(C)c1C)S(=O)(=O)c1ccc(N)cc1
not listed: [1] | [2] | [3] | [13] | [14] | [17]
inactive: all other assays above

CCOC(=O)/C=C/C(=O)O
not listed: [4] | [12] | [13] | [14] | [17] | [18]
inactive: all other assays above

CCCOc1ccc(S(=O)(=O)N2CCN(CC)CC2)cc1-c1nc2c(CC)n(Cc3ccccn3)nc2c(=O)[nH]1
not listed: [1] | [3] | [17]
inactive: all other assays above

C=CC(=O)NCOCC(C)C
not listed: [1] | [3] | [4] | [17]
inactive: all other assays above
